Bioassay records as filed in PubChem.
KB-3-1 tox: KB-3-1 parental cell cytotoxicity; hit rate 1.4% among 400,000; KB-3-1 viability, CellTiter-Glo ATP luminescence, 72 h; Potency, µM (series often up to 46.1 µM), most hits filed as cytotoxic; also: nearly all actives have a fitted effect of over 60% in size
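Cytotoxicity measured as CellTiter-Glo luminescence after 72 h at 37 C. Compound titrations were pinned onto drug-naive KB-3-1 parental adenocarcinoma cells grown in DMEM with 10% FBS, and normalized data fitted to concentration-response curves.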
A549 tox: A549 cytotoxicity, counter-screen for Nrf2 inhibitors | A549 ARE-Fluc cells, CellTiter-Fluor viability, 18-24 h | Potency, µM (doses to about 46 µM), usual class: inhibitors | hit rate 0.16% among 390,000 | AID 504648
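Cytotoxicity counterscreen: CellTiter-Fluor fluorescence was measured in A549 ARE_Fluc cells after 18-24 h of compound exposure in a concentration series. The subsequent BugLite luminescent read reports ARE-luciferase activity.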
Giardia kill: kills Giardia lamblia | Giardia lamblia trophozoite viability | activity change, % at 7.66 µM, hits read low | hit rate 0.15% among 340,000 | AID 540267; in the data active = activity change below about -80%; inconclusive = between about -30% and that limit;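 also: parasites exposed to compound for two days anaerobically before the ATP read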
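Media and compound were dispensed first, then trophozoites at 100 cells/well; plates sat 48 hrs at 37 deg C without oxygen before ATP luminescence reagent was added and read after 15-30 min at room temperature.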
KB-V1 MDR tox: kills drug-selected multidrug resistant KB-V1 cells. KB-V1 MDR cells viability, CellTiter-Glo, 72 h. Potency, µM (top dose mostly 46.1 µM), actives largely listed as cytotoxic. hit rate 3.4% among 400,000. AID 1347076; also: nearly all actives have a fitted effect of over 60% in size
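Luminescent ATP read-out (CellTiter-Glo, 10 min) measures survival of drug-selected KB-V1 MDR cells after 72 h, 37 degrees C compound exposure. Medium: phenol-red-free DMEM, 10% FBS. Values from fitted concentration-response curves.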
PI4K2A block: PI4K2A (human) kinase inhibition; activity change, negative = inhibition, % at 76.9 µM; AID 1346378; hit rate 0.13% among 420,000; purified PI4K2A, ADP-Glo luminescence, 1 h; stronger effect = lower value; Q9BTU6; in the data active = activity change below about -50%; inconclusive = mostly about -30% to -49%
Target sequence (Q9BTU6 whole entry, looked up): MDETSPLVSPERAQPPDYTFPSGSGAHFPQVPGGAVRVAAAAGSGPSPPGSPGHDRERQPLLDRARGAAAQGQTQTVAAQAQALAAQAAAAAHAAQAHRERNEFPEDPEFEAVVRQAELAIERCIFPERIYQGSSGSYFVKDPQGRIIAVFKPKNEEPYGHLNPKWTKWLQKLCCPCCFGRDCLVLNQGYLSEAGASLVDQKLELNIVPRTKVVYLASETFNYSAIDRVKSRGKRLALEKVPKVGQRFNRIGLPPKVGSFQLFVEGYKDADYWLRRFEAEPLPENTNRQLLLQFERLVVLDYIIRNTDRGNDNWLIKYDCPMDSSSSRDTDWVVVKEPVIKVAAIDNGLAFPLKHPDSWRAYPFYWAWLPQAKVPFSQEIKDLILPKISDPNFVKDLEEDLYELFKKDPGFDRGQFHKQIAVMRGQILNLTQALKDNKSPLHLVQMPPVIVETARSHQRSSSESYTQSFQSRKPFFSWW
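In this quantitative HTS, ADP production by PI4K2A was quantified luminescently after 1 h at ambient temperature; 100 microM adenosine served as plate-quality control.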
Nrf2 inh: blocks Nrf2 signaling. A549 ARE-Fluc reporter, luciferase luminescence, 18-24 h. Potency, µM (highest dose often 46 µM), actives largely listed as inhibitors. hit rate 2.1% among 360,000; also: nearly all actives have a fitted effect of over 60% in size
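Nrf2 function is reported as luminescence of an ARE-controlled luciferase in A549 cells. Compounds were tested at several concentrations, and a CellTiter-Fluor read on the same wells flagged cytotoxicity.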
A number is an active result; - = inactive; ? = inconclusive; . = not tested or not shown; [ ] = remark or other dose. Only some compounds are listed: those with a hit (about 5.7% of all), similar ones and a draw of the others. Unless noted, calls follow the shape of the dose curve; as a rule, active = well fitted curve in the direction sought with a large enough effect; inconclusive = small, poorly fitted or top-dose-only effect, or another doubt; inactive = no such curve, though single readings can be large; an effect the other way counts as inactive or inconclusive.

SMILES | KB-3-1 tox | A549 tox | Giardia kill | KB-V1 MDR tox | PI4K2A block | Nrf2 inh
COc1cccc(OCCn2cc(C(=O)c3ccco3)c3ccccc32)c1 | - | - | - | 20.6µM | - | ?
CCOC(=O)CCC(NC(=O)c1ccc(Nc2nc3ccccc3nc2C(=O)OCC)cc1)C(=O)OCC (centres undefined) | - | - | - | 9.2µM | - | -
Oc1[nH]c2ccccc2c1N=NC(=S)NCC1CCCO1 (centres undefined) | - | - | - | 11.6µM | - | -
C=C1NN(Cc2ccccc2)C(=O)N1c1ccc(OC)cc1 | - | . | . | - | . | .
CCCc1nnc(NC(=O)CN2C(=O)c3ccccc3C2=O)s1 | - | - | - | - | - | .
COc1ccc(OC)c(CNc2ncnc3onc(-c4ccc(Cl)cc4)c23)c1 | 5.8µM | - | . | 8.2µM | - | -
COc1ccccc1/C=N/OCc1ccc(C#N)cc1 | - | - | - | - | - | 18µM
O=C(Oc1coc(CSc2nnc(NC(=O)c3cccs3)s2)cc1=O)c1ccccc1 | - | - | - | - | - | -
Cc1nc(-c2ccc(C(=O)Nc3ccc(F)cc3)cc2)cs1 | - | - | - | ? | ? | ?
O=C(Nc1cc(S(=O)(=O)Nc2ccc(Cl)cc2)ccc1N1CCCCC1)c1ccc(F)cc1Cl | 16µM | ? | - | ? | - | ?
OC(c1cc(C(F)(F)F)nc2c(Cl)cc(Cl)cc12)C1CCCCN1 (centres undefined) | ? | - | - | ? | - | -
Cc1cc(-c2ccc(S(=O)(=O)N(C)c3ccc(C)c(C)c3)s2)on1 | 13µM | - | - | 7.3µM | - | -
COCCCNC(=O)C1CCCN(C(=O)c2cnn(-c3ccc(F)cc3)c2-n2cccc2)C1 (centres undefined) | - | - | . | - | - | ?
CC(SCc1ccccc1)C(=O)Nc1ccc(F)cc1 (centres undefined) | - | - | - | ? | - | -
COc1ccc(CCNC(=O)c2cccc(-n3cnnn3)c2)cc1 | - | - | - | - | - | -
CCc1c(C)[nH]c2ccccc2c1=O | - | - | - | - | - | .
CCC(=O)OCCCN1C(=O)CCC12CCC(C)CC2 (centres undefined) | . | . | . | . | - | .
N#Cc1c(N)nc(SCc2ccncc2)c(C#N)c1-c1cccs1 | - | - | - | - | - | 23.1µM
COC(=O)C1=CN(c2ccc(Oc3ccccc3)cc2)C(N)=C(C#N)C1c1cccc(F)c1 (centres undefined) | - | . | . | - | - | .
Cc1ccc(C(C)C)c(OCC(=O)Nc2cc(-c3nc4ccccc4[nH]3)ccc2C)c1 | . | 9.2µM | . | . | - | 6.51µM
O=C(CN1C(=O)N/C(=C\c2ccccc2OCc2ccc(C(=O)O)cc2)C1=O)Nc1ccc(F)cc1 | - | ? | - | - | - | -
COc1ccc(C(=O)NCC(c2ccccc2)c2ccccc2)cc1S(=O)(=O)N1CCOCC1 | - | - | - | 8.2µM | - | -
Cc1ccc(S(=O)(=O)Nc2ccc3c4c(cccc24)CC3)c(C)c1 | ? | - | - | 20.6µM | - | ?
COc1ccc(-c2nnc(SCc3csc(N)n3)n2C)cc1 | - | - | - | - | - | .
c1ccc(CN(Cc2ccccc2)C(c2ccnc3ccccc23)c2nnnn2-c2ccc3c(c2)OCCO3)cc1 (centres undefined) | ? | . | . | 18µM | - | .
SMILES | KB-3-1 tox | A549 tox | Giardia kill | KB-V1 MDR tox | PI4K2A block | Nrf2 inh
CCOc1ccc(C(=O)N(CN2CCCC2=O)c2ccccc2)cc1 | - | - | - | - | - | -
O=C(Nc1cc(S(=O)(=O)N2CCOCC2)ccc1N1CCCCC1)c1ccc(Cl)cc1 | - | - | - | - | - | -
Cc1ccccc1C(=O)NNC(=S)NC(=O)c1ccc(Cl)cc1Cl | - | ? | - | ? | - | 23µM
COc1ccc(C2/C=C\CN(Cc3ccccc3)C(C)C(=O)N2Cc2ccc(F)cc2)cc1 (centres undefined) | . | - | - | . | . | ?
COc1ccc(-n2c(-c3ccc(Br)cc3)c[n+]3c2SC(C)C3)cc1 (centres undefined) | 5.8µM | - | - | - | - | -
O=C(COC(=O)c1cc([N+](=O)[O-])ccc1N1CCOCC1)Nc1cccc(F)c1 | - | 4.6µM | - | - | - | ?
Cc1ccc2c(/C=C/c3ccc(N(C)C)cc3)ccnc2c1 | - | . | . | ? | . | .
COc1cc2ncnc(N(C)Cc3cccs3)c2cc1-c1ccc2c(c1)OCO2 | - | - | . | - | . | -
O=C(COc1ccc2c(c1)CCC2)Nc1ccccn1 | - | - | - | - | -62 | ?
COC(=O)[C@]12C[C@H](CC(=O)N3CCN(C(=O)C4CC4)CC3)C(=O)N(Cc3cccc4ccccc34)C1=C[C@H](C(C)C)O[C@@H]2C1CC1 | . | . | . | . | - | .
C/C(=N/NC(=O)CN1CCN(Cc2ccccc2Cl)CC1)c1cccc(O)c1 | . | . | . | . | - | .
COc1ccc(-c2nc(C)c(CCNS(=O)(=O)c3cc(Cl)ccc3Cl)s2)cc1 | 15µM | - | . | 21µM | - | .
CC(C)c1ccc(/C=N/NC(=O)c2ccccc2Cl)cc1 | 15µM | - | - | 4.6µM | - | ?
O=C(CN1C(=O)/C(=C\c2cccc(Cl)c2)Sc2ccccc21)NCCCN1CCOCC1 | - | - | - | - | - | -
Cc1onc(-c2ccccc2Cl)c1C(=O)N1CCCCC1 | - | - | - | - | - | -
O=C(N=Nc1c(O)n(Cc2ccccc2)c2ccccc12)c1ccc(O)cc1 | ? | - | ? | 15µM | - | -
COc1ccc(-c2nc(C)c(CCNS(=O)(=O)c3cc(C)c(C)cc3C)s2)cc1 | ? | - | . | 18µM | - | .
O=C(/C=C/c1ccc(Cl)cc1)Nc1cccc([S+](=O)([O-])Nc2ccccc2F)c1 | - | . | . | - | . | .
O=C(CSc1ncccc1-c1nc2ccccc2[nH]1)Nc1ccc2c(c1)OCCO2 | - | - | - | 9.2µM | - | -
CNc1nc(Cl)nc(Nc2ccccc2)n1 | ? | - | - | 5.8µM | - | ?
CCc1c(C)sc2c1CCN(Cc1ccccc1F)C2c1ccccc1 (centres undefined) | 18µM | ? | . | ? | - | .
CN1/C(=C\C(=O)c2ccco2)C(C)(C)c2ccccc21 | 20.6µM | ? | - | ? | - | ?
CCCCNC(=O)O[C@H]1CC[C@@]23CCCN2C(=O)CCC[C@H]3C1 | . | . | . | . | - | .
CCOC(=O)C1=C(C)N(Cc2ccccc2)C(=O)NC1c1ccccc1OS(=O)(=O)c1ccccc1[N+](=O)[O-] (centres undefined) | ? | - | - | 7.3µM | - | ?
C=CC[C@@]1(c2ccccc2)Oc2ccccc2-c2nc3ccccc3nc21 | . | . | . | . | - | .
COC(=O)CSc1nnc(-c2ccc(NS(=O)(=O)c3c(C(C)C)cc(C(C)C)cc3C(C)C)cc2)o1 | . | . | . | . | - | .
Cc1cc(C)c(-c2csc(NC(=O)C3=NN(c4ccccc4)C(=O)CC3)n2)c(C)c1 | ? | - | - | - | - | ?
CC1CCN(c2c(NCc3ccc(C(=O)N(C)C4CCCCC4)cc3)c(=O)c2=O)CC1 | - | - | - | - | - | -
